Some test systems named below: NCI-H23 lung; NCI-H226 lung; NCI-H322M lung; HOP-62 NSCLC; NCI-H460 lung; HOP-92 NSCLC; NCI-H522 lung; A549/ATCC NSCLC; 786-0 renal; DU-145 prostate; K-562 leukemia; MALME-3M melanoma; MDA-MB-231 breast; RXF 393 renal; SF-268 CNS; SF-295 CNS; SF-539 CNS; UACC-257 melanoma; M14 melanoma; COLO 205 colon.
What all share (experiment): NCI-60 one-dose screen, 48 h (100 = growth as untreated, 0 = no growth, -100 = all killed)
Holding throughout (settings): 10 µM

About 83,000 compounds went through this panel and 20% of them were active in at least one assay; those are over-represented in the sample as a whole.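 In brief: 96-well plates, 48 h treatment, single concentration, percent growth endpoint.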 A number with no mark means an inactive call. Active and inactive are the calls of the source. Rule for the calls: active = growth percent below 10; inactive = the rest.

Consider `O=[N+]([O-])c1cccc(C(F)(F)F)c1`, for which the growth in the experiment with NCI-H23 lung is 101%; in the experiment with NCI-H226 lung, 98.5%; in the experiment on NCI-H322M lung it was 132%; in the experiment with HOP-62 NSCLC, 96.9%; with NCI-H460 lung it was 98.1%; with HOP-92 NSCLC, 87.8%. Besides, the growth in the experiment on NCI-H522 lung was 85.5%; in the experiment on A549/ATCC NSCLC, 94.7%; in the experiment with 786-0 renal, 107%; in the experiment on DU-145 prostate, 120%; with K-562 leukemia, 119%; in the experiment on MALME-3M melanoma it was 135%. Also, the growth was 98% with MDA-MB-231 breast; 98.7% in the experiment on RXF 393 renal; 102% in the experiment with SF-268 CNS; 101% with SF-295 CNS; 102% in the experiment with SF-539 CNS; 97.3% in the experiment with UACC-257 melanoma. The growth in the experiment with M14 melanoma is 97.9%.

Regarding `CN(C)CCN(C)CC(C)(C)C(=O)/C=C/c1ccc(Cl)cc1`, the growth in the experiment with NCI-H23 lung was 5.94% (active); with NCI-H226 lung, -3.14% (active); in the experiment with NCI-H322M lung it was 5.34% (active); with HOP-62 NSCLC, 3.79% (active); in the experiment with NCI-H460 lung, -14.9% (active); with HOP-92 NSCLC, -24.9% (active). The growth was -62.6% (active) with NCI-H522 lung; 8.12% (active) in the experiment on A549/ATCC NSCLC; -22.5% (active) in the experiment on 786-0 renal; -86.5% (active) with COLO 205 colon; 6.16% (active) with DU-145 prostate; 4.79% (active) in the experiment on K-562 leukemia. Further, the growth is -27.7% (active) in the experiment on MALME-3M melanoma; -82.8% (active) with RXF 393 renal; 20.5% in the experiment with SF-295 CNS; -25.9% (active) in the experiment on SF-539 CNS; 23.1% with UACC-257 melanoma; -64.4% (active) in the experiment on M14 melanoma.

In the case of `COC(=O)c1[nH]c(=O)c(C#N)c(C(=O)OC)c1C(=O)c1ccccc1`, the growth was 95.4% in the experiment with NCI-H23 lung; 97.7% in the experiment with NCI-H226 lung; 101% in the experiment with NCI-H322M lung; 94.2% in the experiment on HOP-62 NSCLC; 102% in the experiment with NCI-H460 lung; 101% in the experiment with HOP-92 NSCLC. The growth is 99.7% in the experiment with NCI-H522 lung; 93.7% in the experiment with A549/ATCC NSCLC; 100% in the experiment with 786-0 renal; 123% with COLO 205 colon; 104% in the experiment with DU-145 prostate; 102% in the experiment on K-562 leukemia. Further, the growth was 96.8% in the experiment on MALME-3M melanoma; 122% in the experiment on RXF 393 renal; 99.4% with SF-268 CNS; 96.2% in the experiment on SF-295 CNS; 97.1% with SF-539 CNS; 86.1% in the experiment on UACC-257 melanoma. The growth in the experiment with M14 melanoma was 107%.

`CC(=O)Oc1ccc(Br)cc1C(=O)O`: the growth with NCI-H23 lung is 98.6%; in the experiment on NCI-H226 lung, 99%; in the experiment with NCI-H322M lung, 101%; in the experiment on HOP-62 NSCLC, 86.9%; in the experiment with NCI-H460 lung, 106%; with HOP-92 NSCLC it was 97.8%. Besides, the growth in the experiment with NCI-H522 lung is 91.4%; with A549/ATCC NSCLC, 103%; with 786-0 renal it was 97.4%; in the experiment with DU-145 prostate, 120%; with K-562 leukemia, 109%; in the experiment with MALME-3M melanoma, 98.2%. Also, the growth in the experiment on MDA-MB-231 breast was 118%; in the experiment with RXF 393 renal, 98.8%; in the experiment on SF-268 CNS, 106%; with SF-295 CNS it was 109%; with SF-539 CNS, 93.2%; in the experiment with UACC-257 melanoma it was 101%.

For the compound `Cc1cc2nc(CC(=O)c3cccc([N+](=O)[O-])c3)c(=O)[nH]c2cc1C`, the growth in the experiment with NCI-H23 lung is 80.3%; in the experiment with NCI-H226 lung, 90.7%; in the experiment with NCI-H322M lung it was 93.8%; in the experiment on HOP-62 NSCLC it was 101%; with NCI-H460 lung, 87.6%; in the experiment on HOP-92 NSCLC, 74.9%. For the same compound, the growth in the experiment on NCI-H522 lung was 70.4%; in the experiment on A549/ATCC NSCLC, 97.9%; in the experiment on 786-0 renal, 85.5%; in the experiment on COLO 205 colon, 110%; in the experiment on DU-145 prostate, 100%; with K-562 leukemia it was 73.7%. The growth in the experiment on MALME-3M melanoma was 98.5%; in the experiment on RXF 393 renal, 107%; in the experiment with SF-268 CNS it was 98.1%; with SF-295 CNS, 75.4%; in the experiment with SF-539 CNS, 88.2%; in the experiment on UACC-257 melanoma, 97%. Further, the growth in the experiment on M14 melanoma was 81.4%.

Regarding `CCCCCCCCCCCCCC(=O)Oc1ccc[nH]c1=O`, the growth in the experiment with NCI-H23 lung was 105%; with NCI-H226 lung it was 92.7%; in the experiment on NCI-H322M lung, 87%; in the experiment on HOP-62 NSCLC, 94.1%; in the experiment on NCI-H460 lung, 105%; in the experiment on HOP-92 NSCLC it was 84.9%. The growth in the experiment with NCI-H522 lung is 90.7%; in the experiment on A549/ATCC NSCLC it was 89.4%; in the experiment with 786-0 renal, 89.7%; in the experiment on COLO 205 colon, 112%; in the experiment on DU-145 prostate it was 103%; in the experiment with K-562 leukemia, 90%. For the same compound, the growth in the experiment on MALME-3M melanoma was 95.2%; with RXF 393 renal it was 113%; in the experiment on SF-295 CNS, 97.1%; in the experiment with SF-539 CNS it was 99%; in the experiment with UACC-257 melanoma, 84.3%; with M14 melanoma, 101%.

For the compound `CC1(C)N=C(N)N=C(N)N1c1ccc(Cl)cc1`, the growth is 37.2% with NCI-H23 lung; 76.1% in the experiment with NCI-H226 lung; 59.2% in the experiment on NCI-H322M lung; 36.9% in the experiment with HOP-62 NSCLC; 18.3% in the experiment with NCI-H460 lung; 132% in the experiment with HOP-92 NSCLC. The growth is 46.6% with NCI-H522 lung; 27.4% in the experiment on A549/ATCC NSCLC; 17.7% with 786-0 renal; 55.2% with DU-145 prostate; 20.1% with K-562 leukemia; 63.4% with MALME-3M melanoma. For the same compound, the growth in the experiment with MDA-MB-231 breast was 69%; in the experiment with RXF 393 renal, 71%; in the experiment on SF-268 CNS, 36.6%; in the experiment with SF-295 CNS, 4.05% (active); with SF-539 CNS, 22.7%; in the experiment with UACC-257 melanoma, 64%.

As for `c1ccc(/C(=N\N=C(/c2ccccc2)c2cccs2)c2cccs2)cc1`, the growth is 97.3% with NCI-H23 lung; 89.3% in the experiment with NCI-H226 lung; 83.1% in the experiment on NCI-H322M lung; 102% in the experiment with HOP-62 NSCLC; 105% in the experiment with NCI-H460 lung; 92% in the experiment on HOP-92 NSCLC. Also, the growth in the experiment with NCI-H522 lung was 83.1%; in the experiment on A549/ATCC NSCLC, 105%; in the experiment on 786-0 renal, 84.8%; with COLO 205 colon, 99.3%; with DU-145 prostate, 105%; in the experiment with K-562 leukemia it was 83.6%. The growth in the experiment on RXF 393 renal is 108%; in the experiment with SF-268 CNS, 97%; in the experiment with SF-295 CNS, 95.8%; in the experiment on SF-539 CNS, 111%; with UACC-257 melanoma, 106%; with M14 melanoma, 101%.

Regarding `O=C1NC(=O)C2C(=O)NC(=O)C1C21CCc2ccccc21` (stereo unspecified), the growth in the experiment on NCI-H23 lung was 91.8%; in the experiment on NCI-H226 lung, 87.7%; in the experiment with NCI-H322M lung it was 106%; with HOP-62 NSCLC, 94.3%; with NCI-H460 lung it was 115%; in the experiment with HOP-92 NSCLC, 89.5%. Besides, the growth is 97.4% with NCI-H522 lung; 103% in the experiment on A549/ATCC NSCLC; 101% in the experiment on 786-0 renal; 125% with COLO 205 colon; 115% in the experiment with DU-145 prostate; 98.2% in the experiment on K-562 leukemia. In addition, the growth in the experiment on MALME-3M melanoma is 102%; with RXF 393 renal, 99.3%; with SF-268 CNS it was 111%; in the experiment with SF-295 CNS, 102%; in the experiment with SF-539 CNS, 93.7%; in the experiment on UACC-257 melanoma, 107%. Besides, in the experiment on M14 melanoma, the growth was 103%.

The values are drawn from PubChem BioAssay (NCI).
